# Reference: PubChem BioAssay (NCI)
# Where “and” joins values, the source holds several entries; their conditions need not be identical. Equal values may be shown once. This is part of a sample that, as a whole, favours compounds with a hit. Of some 83,000 tested, about 20% had one in any assay.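 48-hour exposure, single concentration, 96-well plates; percent growth endpoint where 0 means no net growth. Active: below 10.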 Calls of active or inactive are those of the source.
# Tested on: SR leukemia
# Test: NCI-60 one-dose screen, 48 h (100 = growth as untreated, 0 = no growth, -100 = all killed)
# Settings: 0.01 µM
# Procedure: Growth inhibition of the SR human tumor cell line is measured as a screen for anti-cancer activity. Cells are grown in 96 well plates and exposed to the test compound for 48 hours. Compounds are tested at a single concentration, which is 10^-5 M for most compounds. The reported endpoint is percent growth (GI% or GIPRCNT), where numbers from 0 - 100% represent growth inhibition, and numbers from -100% - 0 represent cell death. For example, a value of 40 represents 60% growth inhibition. A value of 0 means no net growth occurred over the course of the experiment. A value of -40 indicates 40% of cells at the beginning of the experiment died by the end of the experiment. A value of -100 means all cells are dead at the end of the experiment.
# NCI-60 Human Tumor Cell Lines Screen was performed using the standard one-dose NCI protocol, which is described in more detail at https://dtp.cancer.gov/discovery_development/nci-60/default.htm.
# Compounds with GIPRCNT values below 10 were considered active. Activity score was based on GIPRCNT using the following formula: […]
# Score is 0 for GIPRCNT values of 100 or above, 50 for GIPRCNT values of 0, and 100 for GIPRCNT values of -100.
row,Structure (SMILES),growth
1,CC(=O)O[C@H]1C(=O)[C@@]2(C)[C@H]([C@H](OC(=O)c3ccccc3)[C@]3(O)C[C@H](OC(=O)[C@H](O)[C@@H](NC(=O)c4ccccc4)c4ccccc4)C(C)=C1C3(C)C)[C@]1(OC(C)=O)CO[C@@H]1C[C@@H]2O,19.1% (inactive)

# Same assay, conditions: 2.5 µM
row,Structure (SMILES),growth
1,CC(=O)O[C@H]1C(=O)[C@@]2(C)[C@H]([C@H](OC(=O)c3ccccc3)[C@]3(O)C[C@H](OC(=O)[C@H](O)[C@@H](NC(=O)c4ccccc4)c4ccccc4)C(C)=C1C3(C)C)[C@]1(OC(C)=O)CO[C@@H]1C[C@@H]2O,7.15% (active)

# Same assay, conditions: 5 µM
row,Structure (SMILES),growth
1,CC(=O)O[C@H]1C(=O)[C@@]2(C)[C@H]([C@H](OC(=O)c3ccccc3)[C@]3(O)C[C@H](OC(=O)[C@H](O)[C@@H](NC(=O)c4ccccc4)c4ccccc4)C(C)=C1C3(C)C)[C@]1(OC(C)=O)CO[C@@H]1C[C@@H]2O,9.15% (active)

# Same assay, conditions: 10 µM
row,Structure (SMILES),growth
1,Cc1cc(Cl)ccc1NC(=O)/C(Cl)=C1/Sc2ccccc2NC1=O,100% (inactive)
2,COc1ccc(C(C#N)=C2C=CC(=NO)C=C2)cc1,49.8% (inactive)
3,N#CC(=C1C=CC(=NO)C=C1)c1ccccc1,-17.5% (active)
4,O=S(=O)(c1cc(Cl)ccc1O)c1cc(Cl)ccc1O,84.6% (inactive)
5,S=C1SCN(CCc2ccccc2)CN1CCc1ccccc1,61.2% (inactive)
6,CC(=O)O[C@H]1C(=O)[C@@]2(C)[C@H]([C@H](OC(=O)c3ccccc3)[C@]3(O)C[C@H](OC(=O)[C@H](O)[C@@H](NC(=O)c4ccccc4)c4ccccc4)C(C)=C1C3(C)C)[C@]1(OC(C)=O)CO[C@@H]1C[C@@H]2O,-2.72% (active) and 12.2% (inactive)
7,Nc1nc(N)c2cc(Sc3ccc4ccccc4c3)ccc2n1,-26.3% (active)
8,Cc1cc(C)c(N2C(=O)CC(Sc3ccccc3N)C2=O)c(C)c1 (stereo unspecified),23.4% (inactive)
9,Cc1c(-c2ccccc2)[nH]c2ccccc12,102% (inactive)
10,S=P(N1CC1)(N1CC1)N1CC1,35.4% (inactive)
11,O=C1c2ccccc2CCC1(Br)Br,0.0746% (active)
12,Cc1cc(O)c2c(c1O)C(=O)C13C(=C2O)C(=O)C2C(O)C1C1C(O)C3C(=O)C3=C(O)c4c(O)cc(C)c(O)c4C(=O)C321 (stereo unspecified),12.6% (inactive)
13,CC[C@@]1(OC(=O)CN(C)C)C(=O)OCc2c1cc1n(c2=O)Cc2cc3c(N)cccc3nc2-1,-3.07% (active)
14,O=C(NC(=S)Nc1ccccn1)c1ccccc1,112% (inactive)
15,O=C(CNS(=O)(=O)Cc1ccccc1)NNc1ccccc1,39.2% (inactive)
16,N#C/C(=C/N1C(=O)/C(=C/c2ccc([N+](=O)[O-])cc2)SC1=S)c1nc2ccccc2s1,73.8% (inactive)

row,Structure (SMILES),growth
1,O=Nc1ccc(Nc2ccccc2)cc1,28.2% (inactive)
2,ClCCn1c(CCl)nc2ccc(Cl)cc21,-32.4% (active)
3,CCC(C)(c1ccc(O)c(C)c1)c1ccc(O)c(C)c1,113% (inactive)
4,O=C1C(Cl)=C(Cl)C(Cl)(Cl)C(Cl)C1(Cl)Cl (stereo unspecified),90.2% (inactive)
5,COc1cccc(C(c2cc3c(cc2O)OCO3)N2CCOCC2)c1OC (stereo unspecified),89.5% (inactive)
6,COc1ccc2c(c1)[nH]c1c(/C=C/c3ccccc3)nccc12,29.3% (inactive)
7,CC1CCC2(C(=O)O)CCC3(C)C(=CCC4C5(C)CC(O)C(O)C(C)(CO)C5C(O)CC43C)C2C1C (stereo unspecified),105% (inactive)
8,Cn1c2nc3ccccc3c-2nc2ccccc21,83.5% (inactive) and 91.1% (inactive)
9,O=C(O)c1ccccc1.[Ag],102% (inactive)
10,COc1cc(N)ccc1Nc1c2ccccc2nc2ccccc12,10.1% (inactive)
11,NCc1c(O)ccc2ccccc12,87.8% (inactive)
12,O=c1[nH]cc(/C=N\Nc2ccccc2)c(=O)[nH]1,65.1% (inactive)
13,O=C1c2cccc3cc([N+](=O)[O-])cc(c23)C(=O)N1CCN1CCCC1,-34.6% (active)
14,O=C1C=CC(=O)N1c1ccc(N2C(=O)C=CC2=O)cc1,0.0539% (active)
15,CN(C)c1ccc(/C=C/c2ccnc3ccccc23)cc1N,41.4% (inactive)
16,Cn1ncc2cc3c(Nc4ccc(Cl)cc4)cccc3nc21,84.8% (inactive)

# Same assay, conditions: 100 µM
row,Structure (SMILES),growth
1,S=P(N1CC1)(N1CC1)N1CC1,22.6% (inactive)
